# Values without a mark were called inactive. How the calls were made is not given here. Where a SMILES comes first, the peptide text is derived from it. [ ]: non-standard residue; d: D form. ξ: configuration not given here. ξV = CC(C)C(N)C(=O)O
# Target: Pantothenate synthetase (Mycobacterium tuberculosis (strain ATCC 25618 / H37Rv)) (UniProt P9WIL5)
# Test: Recombinant Mtb pantothenate synthetase (PanC) inhibitors, coupled enzyme, confirmatory (AID 375);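 further: 0% = full reaction with vehicle and 100% = no enzyme background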
# Details: coupled enzyme assay; at 10 µM, stronger effect = higher value
# Chain of Pantothenate synthetase (Mycobacterium tuberculosis (strain ATCC 25618 / H37Rv)) (P9WIL5 whole entry, looked up): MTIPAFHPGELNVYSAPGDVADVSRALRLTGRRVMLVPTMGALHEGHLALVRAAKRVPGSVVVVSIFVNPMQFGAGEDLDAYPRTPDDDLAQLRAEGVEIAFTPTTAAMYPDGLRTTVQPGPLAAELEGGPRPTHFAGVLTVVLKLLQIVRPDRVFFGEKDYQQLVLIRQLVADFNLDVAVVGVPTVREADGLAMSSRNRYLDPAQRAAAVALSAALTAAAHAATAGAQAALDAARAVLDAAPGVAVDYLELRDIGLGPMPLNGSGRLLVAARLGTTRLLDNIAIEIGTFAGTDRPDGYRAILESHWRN
row,SMILES,inhibition [%]
1,Cc1ccc(-c2nnc(SCC(=O)N3c4ccccc4NC(=O)C3(C)C)n2N)cc1,1
2,O=C(CSc1nnc(CNC(=O)c2c(F)cccc2Cl)o1)c1ccccc1,0
3,COC(=O)C1=CN(C)C=C(C(=O)OC)C1c1ccc(O)c(OC)c1,0
4,CN1CCN(S(=O)(=O)c2ccc(Sc3nnc(-c4cccs4)n3-c3ccccc3)nc2)CC1,3
5,CC(=O)Nc1ccc(S(=O)(=O)NCC2CCC(C(=O)NCCCN3CCCC3=O)CC2)cc1 (stereo not given),0
6,COCCNC(=O)CC(NS(=O)(=O)c1ccc(NC(C)=O)cc1)C(C)C (stereo not given),0
7,Cc1c(C=NCCOCc2ccccc2)cnn1C,0
8,COc1ccc(NC(=O)CN2CCN(S(=O)(=O)c3ccc(Cl)cc3)CC2)cc1,13
9,O=C(NCCN1C(=O)C2C3C=CC(C3)C2C1=O)N1CCCCC1 (stereo not given),0
10,CC(NC(=O)c1cc2c(=O)n(C)c3ccccc3c2n1C)c1ccc2c(c1)OCCO2 (stereo not given),3
11,CC1=C(C)C(=O)C(CCCCC#CCCCC#CCO)=C(C)C1=O,6
12,CCOC(=O)c1cnn(-c2ncnc3c2cnn3Cc2ccccc2)c1N,5
13,CN1CC=C2C(C#N)=C(N)C(C#N)(C#N)C(c3cccc(Cl)c3Cl)C2C1 (stereo not given),0
14,O=C(NCc1ccccn1)Nc1ccc2c(c1)OCO2,4
15,c1ccc2c(c1)[nH]c1c(N3CCC4(CC3)OCCO4)ncnc12,0
16,NC(=O)C1(N2CCCCC2)CCN(C2CC(=O)N(Cc3cccs3)C2=O)CC1 (stereo not given),0
17,COc1ccc(Cc2noc(-c3ccc(C)cc3)n2)cc1,0
18,O=C1C2CC=C(Cl)CC2C(=O)N1CNc1ccccn1 (stereo not given),0
19,C/C(=N\O)C(=O)NCc1ccccn1,4
20,CCSc1nnc(-c2ccc(OC)cc2)o1,0

row,SMILES,inhibition [%]
1,Nc1nonc1NC(=O)CSc1nc2ccccc2s1,0
2,O=C(CN(Cc1ccco1)C(=O)CNS(=O)(=O)c1ccc(Cl)cc1)NCc1ccc(F)cc1,3
3,O=C(CN1C(=O)NC2(CCCCC2)C1=O)Nc1ccc(S(=O)(=O)N2CCOCC2)cc1,5
4,Cc1nn(-c2ccccc2)c(Cl)c1C1C(C#N)=C(N)OC2=C1C(=O)CC(C)(C)C2 (stereo not given),0
5,CCCN1C2=C(C(=O)CCC2)C(c2ccc(O)c(Br)c2)C2=C1CCCC2=O,0
6,CCn1c(SCC(=O)Nc2nccs2)nnc1-c1ccncc1,4
7,CC(=O)NC(C(=O)NCC(N)=O)C(C)C (stereo not given) (Ac-[ξV]-Gly-NH2),0
8,COc1ccc(OC)c(-c2nc3c(C)n[nH]c(=O)c3[nH]2)c1,0
9,NC(=O)c1sc2nc(N3CCCCC3)c3c(c2c1N)CCCC3,0
10,COc1ccc2c(c1)CCc1cc(C(=O)N3CCN(c4ccc(N5CCOCC5)nn4)CC3)sc1-2,2
11,Cc1ccc(C2=N/C(=C/N3CCOCC3)C(=O)O2)cc1,1
12,CN1C(=O)C(O)(CC(=O)c2ccc(F)cc2)c2cc(Br)ccc21 (stereo not given),0
13,CN(Cc1cccs1)C(=O)CCc1ccc(S(=O)(=O)N2CCOCC2)cc1,1
14,Cc1onc(-c2ccccc2)c1C(=O)Nc1ccnn1C1CCCCC1,1
15,CCCS(=O)(=O)N1CCN(C(=O)CCC2CCCC2)CC1,0
16,O=S(=O)(c1ccc(OCC(O)CN2CCC(Cc3ccccc3)CC2)cc1)N1CCOCC1 (stereo not given),1
17,CCOc1ccccc1C1C(C(=O)Nc2ccc(OC)cc2)=C(C)Nc2nc(CCCO)nn21 (stereo not given),0
18,Cc1noc(/C=C/N(C)C)c1S(=O)(=O)N1CCCC(C(=O)N2CCCCC2)C1 (stereo not given),7
19,CCCC1C(C#N)=C(N)Oc2n[nH]c(C(C)(C)C)c21 (stereo not given),0
20,O=C(CSc1nc2c(sc3ccccc32)c(=O)n1Cc1ccco1)NCC1CCCO1 (stereo not given),2

# From PubChem BioAssay
